# In PubChem BioAssay AID1768 (National Center for Advancing Translational Sciences (NCATS), 2009):
# Out of some 270,000 compounds screened, about 620 (0.23%) were called active. Inconclusive results (about 12%) are left out. This excerpt belongs to a sample that is enriched for actives. Values without a mark were called inactive. Calls follow the shape of the dose curve; as a rule, active = well fitted inhibition curve with a large enough effect in the polarisation, with a control signal flat (not every such curve was filed as active); inconclusive = small, poorly fitted or top-dose-only effect, or effect the other way, or a change in a side signal; inactive = no such curve, though single readings can be large or run the other way; the % refers to the polarisation.
# Target: Menin (Homo sapiens) (UniProt O00255)
# Sequence (O00255 whole entry, looked up): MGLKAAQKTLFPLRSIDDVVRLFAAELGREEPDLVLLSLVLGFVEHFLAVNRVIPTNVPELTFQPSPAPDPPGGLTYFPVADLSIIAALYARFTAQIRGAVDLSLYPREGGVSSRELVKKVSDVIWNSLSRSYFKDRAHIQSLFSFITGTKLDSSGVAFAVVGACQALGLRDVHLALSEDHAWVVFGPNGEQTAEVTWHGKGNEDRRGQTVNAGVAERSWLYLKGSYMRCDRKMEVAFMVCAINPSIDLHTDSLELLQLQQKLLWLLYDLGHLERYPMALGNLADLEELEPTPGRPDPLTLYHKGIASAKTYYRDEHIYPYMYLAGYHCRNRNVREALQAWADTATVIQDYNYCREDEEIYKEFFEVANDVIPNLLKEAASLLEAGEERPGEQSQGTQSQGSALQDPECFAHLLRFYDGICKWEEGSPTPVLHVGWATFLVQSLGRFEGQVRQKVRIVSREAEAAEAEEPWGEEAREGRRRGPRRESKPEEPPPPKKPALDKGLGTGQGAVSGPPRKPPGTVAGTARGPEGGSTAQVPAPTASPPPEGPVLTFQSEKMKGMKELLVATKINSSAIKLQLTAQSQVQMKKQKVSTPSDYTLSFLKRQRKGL
# Test: qHTS Assay for Inhibitors Targeting the Menin-MLL Interaction in MLL Related Leukemias: Competition With Texas Red Labeled MLL-derived Mutant Peptide; as to FP activity change, negative = inhibition: % of control where 0% means no effect
# Settings: fluorescence polarization; series mostly up to 61.6 µM; FP activity change, negative = inhibition: at the top concentration
# From the text: qHTS Assay for Inhibitors Targeting the Menin-MLL Interaction in MLL Related Leukemias NIH Chemical Genomics Center [NCGC] NIH Molecular Libraries Probe Centers Network [MLPCN] MLPCN Grant: MH084875-01A1 Assay Submitter (PI): Jolanta Grembecka, Tomasz Cierpicki, University of Virginia Translocations of the MLL (Mixed Lineage Leukemia) gene are frequently found in human leukemias affecting both children and adults. Fusion of MLL to one of more than 60 genes results in generation of oncogenic proteins upregulating Hox genes, which are vital to blood cell development. Patients harboring fusion of the MLL gene suffer from aggressive leukemias and respond poorly to available therapies. All of the oncogenic fusion proteins have a preserved N-terminal fragment of MLL that has been identified to interact with menin. It has been recently discovered that association with menin is critical to the leukemogenic activity of the MLL fusion oncoproteins. Selective targeting of the menin-MLL interaction could provide an attractive therapeutic approach to develop novel drugs for MLL-related leukemias. Small molecules blocking the menin-MLL interaction should reverse the oncogenic potential of MLL fusion proteins. We have developed and optimized a fluorescence polarization-based assay for the identification of Menin-MLL inhibitors. The assay was run employing two different MLL-derived peptides. The present assay uses a 12 amino acid peptide labeled with fluorescein at its N-terminus. This peptide consists of the menin high affinity binding motif from MLL and is potently bound by menin. Another peptide with a mutated sequence, labeled with Texas Red, was used in parallel as a less stringent screen for inhibitors.
# The Menin protein, the MLL-wild type (w.t.) derived peptide (N-terminal 12 amino acids), the MLL-derived peptide labeled with Texas Red and the MLL-w.t. peptide labeled with Fluorescein were kindly supplied by laboratory of Dr. Jolanta Grembecka, University of Virginia. All protein and peptide solutions were stored in single use aliquots at -80C. The Eu3+ Cyrptate-conjugated mouse monoclonal antibody anti-6 Histidine (Eu3+-AB) and the Streptavidin-XL665 conjugate (XL665) were purchased from Cisbio International (Bedford, MA). All antibody and XL665 conjugate solution stocks were stored in single use aliquots at -20C. The Buffer components for all assays were purchased from Sigma-Aldrich (St. Louis, MO) and Invitrogen (Carlsbad, CA). FP Assay Reagents: 1. FP reaction buffer: 50 mM Tris-HCl pH 7.5, 50 mM NaCl, 1mM DTT. Before use, 0.05% BSA is added. 2. Menin protein, MLL-w.t. labeled with fluorescein, MLL-mutant peptide labeled with texas red. Stored in singe use aliquots at -80C. 3. MLL-w.t. unlabeled peptide as positive control: 10 uM final in FP buffer. FP Assay Procedure: 1. Prepare Menin at 200 nM, MLL-w.t.-fluorescein at 25 nM, and MLL-mutant-texas red at 50 nM mixture in FP buffer. 2. Prepare Menin at 200 nM, MLL-w.t.-fluorescein at 25 nM, MLL-mutant-texas red at 50 nM, and 10 uM MLL-w.t. unlabeled mixture in FP buffer. 3. Prepare MLL-w.t.-fluorescein at 25 nM and MLL-mutant-texas red at 50 nM mixture in FP buffer. 3. Dispense 4 ul per well of reagent in step 1 in columns 2, 4 - 48 in a black 1536 well plate, dispense 4 ul per well of reagents from steps 2 and 3 in columns 1 and 3 respectively. Incubate plate at ambient for 15 minutes. 4. Transfer 23 nl per well of compound to plate and incubate at ambient for 1 hr. 5. Read fluorescence polarization for each label using the PerkinElmer Envision. Envision protocol for fluorescein: FITC FP Dual Enh Mirror, Excitation filter 480, Emission filter (1) P-pol 535, Emission filter (2) S-pol 535 Envision protocol for texas red: FP Dual Enh Mirror, Excitation filter 555, Emission filter (1) P-pol 632, Emission filter (2) S-pol 632
# Potency is read from the fitted curve at half-maximal effect.
Structure (SMILES),"FP activity change, negative = inhibition [%]",Potency
Cc1cccc(S(=O)(=O)N2CN(CC3CCCO3)c3nc4ccccc4nc32)c1 (stereo not given),20.6,
COc1cc(/C=C2\CCCc3c2nc2ccccc2c3C(=O)O)cc(Cl)c1O,16.7,
O=C(COC(=O)c1cccs1)Nc1ccccc1Cl,0.3,
COc1ccc(CN2CCCC(N3CCc4ccccc4C3)C2)c(O)c1 (stereo not given),-18.7,
COCCNc1ccc(-c2n[nH]c(=O)c3ccccc23)cc1[N+](=O)[O-],12.6,
CCCOc1ccc(N/C=C/C(=O)C(C)(C)C)cc1,1.33,
Cc1ccc2nc(-c3ccncc3)cc(C(=O)Nc3ccncc3)c2c1,-0.0318,
CCCN1CCC(=O)N(C(CSc2ccc(C)cc2)Cc2ccccc2)CC1 (stereo not given),-25.5,
CNc1nc2c(C)cccn2c(=O)c1C=Nc1ccc(OC)cc1,-16.5,
CCc1ccc(S(=O)(=O)N/N=C\c2ccc([N+](=O)[O-])o2)cc1,35.3,
O=C1CCC(C(=O)N2CCN(c3ccccc3Cl)CC2)CN1CC1CCCCC1 (stereo not given),-14.6,
Cc1c(C)c2ccc(OCC(=O)N3CCN(c4cccc(Cl)c4)CC3)cc2oc1=O,7.56,
CC(C)C(C)NC(=O)COc1nc2ccccc2nc1N(C)C1CCCCC1 (stereo not given),-8.68,
COC(=O)c1ccc(CN2C(=O)NC(c3ccccc3)(c3ccccc3)C2=O)o1,-16.5,
Cc1cccn2c(=O)c(/C=C3\SC(=S)N(CC(C)C)C3=O)c(NCCCOC(C)C)nc12,,28.2 µM (active)
O=C(COC(=O)c1c2c(nc3ccccc13)/C(=C\c1cccs1)CCC2)Nc1ccccc1Cl,,14.1 µM (active)
Cc1ccc(N2CCN(C(=O)c3cccs3)CC2)c(C)c1,-9.4,
Cc1ccc(C(=O)Nc2nnc(-c3cccs3)s2)cc1C,,10 µM (active)
CCn1c(Cc2ccc(OC)cc2)nnc1SCC(=O)Nc1ccc(N2CCOCC2)cc1,3.37,
CCC(C)(C)NC(=O)C(c1ccc(OC)cc1)N(C(=O)CCC(=O)Nc1cc(C)on1)c1ccc(OC)cc1OC (stereo not given),-17.8,
COc1cc(OC)c2c(c1C(CCN1CCCCC1)c1ccc(N(C)C)cc1)OC(=O)CC2c1ccc(N(C)C)cc1 (stereo not given),2.4,
CCOc1ccccc1NC(=S)N1CCN(c2cccc(C)c2C)CC1,-1.61,
COc1ccc(Cn2c(=S)[nH]c3cc(C(=O)NCCCN4CCOCC4)ccc3c2=O)cc1,14.5,
CC(Cc1cccs1)N(Cc1ccc(Cl)cc1)C(=O)c1ccncc1 (stereo not given),-15.9,
COCCNc1ncnc2ccc(-c3ccccc3CN(C)C)cc12,-18.4,

Structure (SMILES),"FP activity change, negative = inhibition [%]",Potency
Cc1cc(C)nc(N/N=C/c2c(CO)cnc(C)c2O)n1,-1.68,
Cc1ccc(O)c(/C=N/NC(=O)COc2ccc3c(C)cc(=O)oc3c2)c1,7.45,
Cc1ccccc1OCC(=O)Nc1ccc(S(=O)(=O)N2CCOCC2)cc1,30.5,
CCOc1cc(/C=C/c2nc3ccccc3c(=O)[nH]2)cc(Br)c1OC,25.1,
COC(=O)c1ccccc1NC(=O)C1CCN(C(=O)N2CCOc3ccccc32)CC1,-28.1,
COc1ccc2[nH]c(C(=O)N/N=C/c3cc(OC)c(OC)c(OC)c3)cc2c1,5.44,
CC(C)CNS(=O)(=O)c1ccc(CCC(=O)NCc2ccc(Cl)cc2)cc1,-21.7,
COc1ccc(CNc2ncnc3ccc(-c4cccnc4)cc23)c(OC)c1,-6.79,
CCN1C(=S)N[C@@H](c2cccc(C(F)(F)F)c2)C(C(=O)OC)=C1C,-22.2,
CCCNC(=O)CCc1c(C)nc2c(c(C)nn2-c2ccc(C)cc2)c1C,11.6,
CC1(C)CCSC(/C=C/c2ccccc2)=N1,,31.6 µM (active)
COc1ccc(-c2nc3c(s2)CCc2onc(-c4ccc(OC)cc4)c2-3)cc1,5.56,
CCN(CC)/[N+]([O-])=N/Oc1cc(O/[N+]([O-])=N/N2CCCC2CO)c([N+](=O)[O-])cc1[N+](=O)[O-] (stereo not given),0.381,
COC(=O)C(CC(C)C)NS(=O)(=O)c1cc(Br)ccc1Br (stereo not given),-7.91,
COc1ccc(NC(=O)c2sc3nc(C)nc(N4CCN(c5ccccn5)CC4)c3c2C)c(OC)c1,-4.1,
O=C(/C=C/Nc1ccccc1OC(F)(F)F)C(F)(F)F,5.87,
CCCCc1cc(=O)oc2c(C)c(OCC(=O)N3CCC(C(N)=O)CC3)ccc12,-20.5,
COc1ccc(N2CCN(S(=O)(=O)CCNC(=O)C34CC5CC(CC(C5)C3)C4)CC2)cc1,-25,
COc1cc(/C=C2\SC(=O)NC2=O)ccc1OCc1ccc(Cl)nc1,3.5,
CCOC(=O)c1ccccc1NS(=O)(=O)c1c(C)nc2sccn2c1=O,0.208,
Cc1ccc(S(=O)(=O)N(Cc2ccccc2)c2ccccn2)cc1[N+](=O)[O-],-17.7,
COc1ccc(C2CC(O)(c3ccccc3)Oc3cc(C)cc(C)c32)cc1 (stereo not given),25,
Cc1cccc(OCC(=O)Nc2ccc(NC(=O)c3ccco3)c(C)c2)c1,-22.6,
Cc1ccc(-n2ncc(C(=O)NC3CC3)c2C2CCN(C(=O)OC(C)(C)C)CC2)c(C)c1,0.388,
COC(=O)c1sc(=S)n(-c2ccccc2)c1N,4.57,

Structure (SMILES),"FP activity change, negative = inhibition [%]",Potency
CCN(CC)CCCNC(=O)COc1ccc2oc3c(c2c1)CCCC3,-9.91,
CCCCNC(=O)c1cn(CC)c2cc(N3CCN(C(=O)c4ccco4)CC3)c(F)cc2c1=O,-13.8,
CC(=O)N(Cc1cc(=O)[nH]c2ccccc12)c1ccc(C)cc1C,1.95,
Cc1ccc(CNC(=O)C2(C(F)(F)F)C/C(=C\CCO)CCCO2)o1 (stereo not given),2.61,
COc1ccc(-c2noc(CCCC(=O)NC3CCCC3)n2)cc1OC,-7.12,
COc1ccc(NC(=O)c2cccc3c2C(=O)N(CC2CCCO2)C3)cc1OC (stereo not given),20.2,
CCC(CC)c1nnc(NC(=O)C2CCN(C(=O)c3ccco3)CC2)s1,-19.3,
COc1ccccc1NC(=O)c1cc(N2C(=O)C3C4CCC(C4)C3C2=O)ccc1Cl (stereo not given),19.8,
COc1ccc(NC(=O)CSc2nc3ccccc3c(=O)n2C)cc1,-16.9,
O=C(O)Cc1ccc(NC(=O)c2cccs2)cc1,34.4,
COc1cc(CN2CCCC(C(=O)c3ccc(SC)cc3)C2)cc(Cl)c1O (stereo not given),11.6,
Cc1ccc(C(=O)Oc2coc(CSc3nnc(NC(=O)c4cccs4)s3)cc2=O)cc1C,-14.4,
COc1cc(OC)c2c(C)cc(=O)oc2c1C(CCN1CCCCC1)c1ccc(N(C)C)cc1 (stereo not given),-13.6,
O=C(NCCCO)c1cc2c([nH]c3ccccc32)c(-c2ccc(F)cc2)n1,8.97,
Cc1ccccc1CN1CCC(C(=O)Nc2ccc(Oc3cccnc3)cc2)CC1,-9.01,
COc1ccccc1N1CCN(S(=O)(=O)CCNC(=O)c2ccc(OC(C)C)cc2)CC1,-12.6,
COCCNC(=S)N(CCc1c(C)[nH]c2ccc(C)cc12)Cc1cccnc1,7.33,
CCOc1cc(-c2cc(-c3ccc(NC(C)=O)cc3)nc(N)c2C#N)ccc1O,19.5,
O=C(NCC1CC1)C1(C(F)(F)F)C/C(=C\CCO)CCCO1 (stereo not given),-11.6,
CCN1CC=C2C(C#N)=C(N)C(C#N)(C#N)[C@H](c3ccoc3)[C@H]2C1,,17.8 µM (active)
Cc1cccc(OC(C)C(=O)N2CCc3ccccc3C2)c1 (stereo not given),-12.6,
CCc1cccc(C)c1N1C(=O)CN(Cc2ccccc2)C1=S,32.1,
COc1ccc(C)cc1Nc1n[n+](-c2ccccc2)c(-c2cccc(Cl)c2Cl)s1,-9.19,
CCOC(=O)c1csc(CCNC(=O)c2oc3c(Cl)cc(C)cc3c2C)n1,-13.1,
CCn1cc(CN2CCN(CC(C)(C)C)C(CCO)C2)c2ccccc21 (stereo not given),1.44,

Structure (SMILES),"FP activity change, negative = inhibition [%]",Potency
CCCN1CC=C2C(C#N)=C(N)C(C#N)(C#N)C(c3cc(OC)ccc3OC)C2C1 (stereo not given),-20.9,
COc1ccc(CCNC(=O)c2cnc(Cl)c(Cl)c2)cc1,13.2,
COc1ccc(OC)c(CNC(=O)Cn2nc(C)c3c(C)n(-c4ccc(C)cc4)nc3c2=O)c1,-14.1,
COc1ccc(-n2nc(C(=O)NCC(=O)N3CCN(c4ccccc4OC)CC3)c3ccccc3c2=O)c(OC)c1,4.26,
COc1ccc(CCNC(=O)CSCc2ccc(Br)cc2)cc1OC,-14.4,
CCOC(=O)c1cccc(NC(=O)C2CCN(c3ncnc4c3nc3n4CCCCC3)CC2)c1,-10.2,
CCCCC(C(=O)NC(C)(C)C)N(Cc1ccccc1)C(=O)c1snc(C(N)=O)c1N (stereo not given),-3.07,
NS(=O)(=O)c1ccc(CNC(=O)c2cccc(Oc3ccccc3)c2)cc1,-21.7,
COc1ccc(N2CCN(C(=O)[C@@H](NC(=O)c3cc(OC)cc(OC)c3)C(C)C)CC2)cc1,-22.7,
Cc1ccccc1Nc1nc(-c2cccnc2)cs1,0.491,
CCn1c(=N)c(C(=O)NCCCOC)cc2c(=O)n3cccc(C)c3nc21,-13.2,
CCOC(=O)c1c(N)sc(C(C)=O)c1C,12.7,
CCN(CC)S(=O)(=O)c1ccc(N2CCOCC2)c(NC(=O)C2CSC3(C)CCC(=O)N23)c1 (stereo not given),-6.53,
CN(Cc1ccccc1)C(=O)C1CCCN(c2ncnc3c2nc2n3CCCCC2)C1 (stereo not given),-7.48,
COc1ccc(C2/C=C\CN(C(=O)c3ccc(C)cc3)C(Cc3ccccc3)C(=O)N2Cc2ccc(F)cc2)cc1 (stereo not given),30.8,
Cc1nc(-c2ccc(NC(=O)c3cccs3)cc2)cs1,,25.1 µM (active)
O=S(=O)(Nc1cccc(Oc2ccc(Cl)cc2)n1)c1ccc(F)cc1,41.6,
Cc1cccc(NC(=S)NCCc2ccc(Cl)cc2)c1C,4.12,
O=C(N/C(=C/c1ccc(Cl)cc1)C(=O)N1CCCCC1)c1ccco1,1.31,
CC(=O)N1c2ccc(S(=O)(=O)N3CCCC(C(=O)Nc4ccc(C)cc4C)C3)cc2CC1C (stereo not given),-5.14,
COc1cccc(CCNC(=O)c2cccc(NC(=O)C3=C(C)OCCS3)c2)c1,-0.071,
COc1ccc(Br)cc1C1C2C=CCC(C)C2C(=O)N1Cc1ccccc1 (stereo not given),-15.8,
C/C(=N\NC(=O)c1ccoc1C)c1ccccc1O,4.06,
CCc1ccc(NC(=O)C(=O)NNC(=O)c2cccs2)cc1,-15.4,
CC1CCCN(CC(=O)Nc2cc(Cl)ccc2Oc2ccccc2)C1 (stereo not given),-19.8,
